DAX1 inh-1: DAX1 (NR0B1) inhibitors, primary screen, cell-based, HEK293, Gal4-DAX1, luciferase luminescence. 0.99% of 340,000 active. HEK293 Gal4-DAX1 luciferase reporter. inhibition, % at 6.75 µM;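 active = inhibition above the mean over all tested compounds plus 3 SD, cut at about 4.2% in these data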;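 note: inhibition shows as a rise in luminescence from relieved DAX1 repression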
Target sequence (P51843 207-470 limits assumed): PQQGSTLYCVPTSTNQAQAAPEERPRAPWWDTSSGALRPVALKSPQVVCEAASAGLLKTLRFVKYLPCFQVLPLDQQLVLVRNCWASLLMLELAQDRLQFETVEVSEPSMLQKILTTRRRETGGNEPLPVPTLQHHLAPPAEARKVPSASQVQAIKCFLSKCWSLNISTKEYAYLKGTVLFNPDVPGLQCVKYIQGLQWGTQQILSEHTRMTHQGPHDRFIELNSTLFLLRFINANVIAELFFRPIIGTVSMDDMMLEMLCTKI
SMARCA2 activ: SMARCA2 (BRM) function activators, primary screen, cell-based, luminescence, high throughput; MG213 cells, MMTV-luciferase reporter, dexamethasone, overnight; activation, % at 9.1 µM; 1% of 370,000 active; AID 652017, 2013; in the data active = activation above about 7.8%
hcDAF12 agonist: H. contortus DAF-12 nuclear receptor activators, primary screen, cell-based, luminescence, HEK293, lit1-tk-luc reporter | HEK293 hcDAF-12 lit1-tk-luc reporter; 0% DMSO, 100% Δ7-dafachronic acid | activation, % at 6.8 µM | 1.4% of 370,000 active;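 active = activation above the mean of all tested compounds plus 3 SD, cut at about 5.5% in these data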
hgDAF12 agonist: H. glycines DAF-12 receptor agonists, primary screen, cell-based, luminescence, HEK293, GAL4 fusion, UAS-luciferase | HEK293 GAL4-hgDAF12 UAS-luciferase reporter, agonist luminescence; normalized to butyrate control | activation, % at 6.8 µM | 1.8% of 370,000 active;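 active = activation above a cutoff set at the mean of all screened compounds plus 3 SD, cut at about 10% in these data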
ssDAF12 agonist: S. stercoralis DAF-12 nuclear receptor activators, primary screen, cell-based, luminescence, HEK293, GRIP1 co-expression, lit1-tk-luc | HEK293 ssDAF-12/GRIP1 lit1-tk-luc reporter; % of 3 µM dafachronic acid response | activation, % at 6.8 µM | 1% of 370,000 active | Nuclear hormone receptor DAF-12 (Strongyloides stercoralis);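 active = activation above the mean over all tested compounds plus 3 SD, cut at about 0.9% in these data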
DAX1 inh-2: DAX1 (NR0B1) inhibitors on StAR promoter, primary screen, cell-based, luminescence, SF-1 (NR5A1), full-length DAX-1; inhibition, % at 6.8 µM; 1.1% of 370,000 active; HEK293T StAR-luciferase reporter, SF-1/DAX-1 repression relief;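 active = inhibition above the mean over all tested compounds plus 3 SD, cut at about 3.6% in these data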;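 note: higher inhibition means more luminescence from relief of DAX-1 repression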
DAX1 conf: DAX1 (NR0B1) inhibitors relieving SF-1 repression, confirmation, cell-based, luminescence, HEK293T, full-length DAX-1, SF-1 activated StAR promoter; inhibition, % at 6.8 µM; HEK293T StAR-promoter luciferase reporter, SF-1/DAX-1 repression; 87% of 2,400 active; shares compounds with DAX1 inh-2;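 active = inhibition above the average of every tested compound plus 3 SD, cut at about 3.8% in these data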
SF1 mutant ctr: StAR reporter signal changes without DAX1, counter-screen for DAX1 inhibitor project, cell-based, luminescence, AF-2 mutant SF-1, transactivation. shares compounds with DAX1 inh-2. HEK293 StAR-luciferase, SF-1 AF2 mutant. inhibition, % at 6.8 µM. 78% of 2,400 active. AID 652136, 2013;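 active = inhibition above the mean of all tested compounds plus 3 SD, cut at about 3% in these data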
SMARCA2 act conf: SMARCA2 (BRM) function activators, confirmation, cell-based, luminescence, triplicate; shares compounds with SMARCA2 activ; 30% of 3,500 active; activation, % at 9.1 µM; MG213 cells, MMTV-luciferase with dexamethasone, overnight; MG213 cells expressing E1A, Rb sequestered; DMSO wells 0%, reference activator 100%;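 active = activation above its plate's cutoff, the mean activation of tested wells plus 3 SD, cut at about 7.9% in these data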
VP16 Luc act: GAL4-VP16 luciferase reporter activation, counter-screen for SMARCA2 (BRM) activator project, cell-based, pG5luc, luminescence, high throughput; shares compounds with SMARCA2 activ; HEK293 GAL4-VP16 pG5luc reporter; scaled: DMSO wells 0%, SAHA wells 100%; activation, % at 9.1 µM; 41% of 3,500 active; AID 686939, 2013;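 active = activation above the solvent-only control well mean plus 3 SD, averaged across control plates, cut at about 5.2% in these data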
LXRb hcDAF ctr: LXR agonists, Gal4 luciferase reporter, confirmation, counter-screen for hcDAF-12 agonist project, cell-based, luminescence, HEK293, H. contortus campaign | shares compounds with hcDAF12 agonist | 3,400 tested, under 10 active | AID 743027, 2013 | activation, % at 6.8 µM | HEK293 Gal4-LXR tk-luc reporter, 24 h; normalized: DMSO 0%, positive control 100%;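 active = mean percent activation of the reporter above a cutoff set as the average over tested compounds plus their standard deviation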
hcDAF12 ag: H. contortus DAF-12 receptor agonists, confirmation, cell-based, luminescence, HEK293, lit1-tk-luc, triplicate | shares compounds with hcDAF12 agonist | HEK293 hcDAF-12 lit1-tk-luc reporter; % of Δ7-dafachronic acid response | activation, % at 6.8 µM | 61% of 3,400 active | AID 743032, 2013;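 active = mean activation across triplicate tests above the threshold derived from the earlier primary screen, cut at about 5.5% in these data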
hgDAF12 conf: H. glycines DAF-12 receptor agonists, confirmation, cell-based, luminescence, HEK293, GAL4-LBD fusion; shares compounds with hgDAF12 agonist; HEK293 GAL4-hgDAF12 luciferase reporter, agonist mode; percent of butyrate response; activation, % at 6.8 µM; 80% of 3,300 active; AID 743050, 2013;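 active = mean activation over triplicate wells above the hit cutoff derived from the earlier primary screen, cut at about 11% in these data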
LXRb DAF12 ctr: LXR agonists, Gal4 luciferase reporter, confirmation, counter-screen for hgDAF-12 agonist project, cell-based, luminescence, HEK293, H. glycines campaign. AID 743051, 2013. activation, % at 6.8 µM. 24 h. 3,300 tested, under 10 active. shares compounds with hgDAF12 agonist;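 active = mean activation of the triplicate above a set limit carried over from the primary screen, none filed active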
Of the large screens only hits and unclear results are named; the others gave an inactive call (follow-up assays come after a bar, where shown). Rows were chosen to be rich in hits. Some 4.8% of all compounds tested hit in one or more screens of this group.

Cc1ccsc1/C=C/c1ccc2ccccc2n1	hcDAF12 agonist 23, hgDAF12 agonist 16, ssDAF12 agonist 3.0, DAX1 inh-2 5.0 | DAX1 conf 7.3 | SF1 mutant ctr inactive | LXRb hcDAF ctr inactive | hcDAF12 ag 22 | hgDAF12 conf 15 | LXRb DAF12 ctr inactive
CC(C)CC(=O)Nc1ccc(-c2nc3ccccc3c(=O)[nH]2)cc1	hgDAF12 agonist 16, DAX1 inh-2 5.0 | DAX1 conf 17 | SF1 mutant ctr 7.6 | hgDAF12 conf 21 | LXRb DAF12 ctr inactive
C/C(=N\NC(=O)c1ccoc1C)c1cccnc1	hgDAF12 agonist 14, DAX1 inh-2 5.5 | DAX1 conf inactive | SF1 mutant ctr inactive | hgDAF12 conf inactive | LXRb DAF12 ctr inactive
Cc1nc2sc(-c3ccccc3)cc2c(=O)n1N	hcDAF12 agonist 6.7, hgDAF12 agonist 17, DAX1 inh-2 4.7 | DAX1 conf 4.6 | SF1 mutant ctr inactive | LXRb hcDAF ctr inactive | hcDAF12 ag inactive | hgDAF12 conf inactive | LXRb DAF12 ctr inactive
O=C(Nc1ccc2c(c1)OCO2)Nc1ccc(Cl)cc1Cl	none
CC(NC(=O)CCC(=O)c1cccs1)c1ccccc1 (stereo unspecified)	none
COc1cc(Cl)cc(/C=C/c2ccc3ccccc3n2)c1OC(C)=O	hgDAF12 agonist 21, DAX1 inh-2 5.1 | DAX1 conf 11 | SF1 mutant ctr 5.3 | hgDAF12 conf 13 | LXRb DAF12 ctr inactive
CC1(C)CC(=O)C2=C(C1)N(c1ccc(F)cc1)C(=O)CC2c1cccnc1 (stereo unspecified)	none
CCOc1ccc2nc(C(C)O)[nH]c2c1 (stereo unspecified)	none
N#Cc1c2n(c3c(=S)nc[nH]c13)CCCCC2	none
C/C(=N\Nc1nccnc1Cl)c1ccc(Cl)c(Cl)c1	hcDAF12 agonist 6.3, hgDAF12 agonist 17, DAX1 inh-2 4.5 | DAX1 conf inactive | SF1 mutant ctr inactive | hgDAF12 conf inactive | LXRb DAF12 ctr inactive
Cc1nn(-c2ccc(F)cc2)c(Cl)c1/C=N/NC(=O)c1ccc(O)cc1	none
C/C(=N\NC(=O)c1sccc1C)c1ccncc1	SMARCA2 activ 9.2, hcDAF12 agonist 9.1, hgDAF12 agonist 19.9, ssDAF12 agonist 1.1, DAX1 inh-2 18.0 | DAX1 conf 4.9 | SF1 mutant ctr 2.9 | SMARCA2 act conf 9.4 | VP16 Luc act 10.5 | LXRb hcDAF ctr inactive | hcDAF12 ag inactive | hgDAF12 conf 13.6 | LXRb DAF12 ctr inactive
CC(C)(C)NC(=O)C(c1ccncc1)n1c(-c2ccc(C(F)(F)F)cc2)nc2ccccc21 (stereo unspecified)	hcDAF12 agonist 9.2, hgDAF12 agonist 17, ssDAF12 agonist 1.4, DAX1 inh-2 11 (no result: DAX1 inh-1) | DAX1 conf 11 | SF1 mutant ctr 7.9 | LXRb hcDAF ctr inactive | hcDAF12 ag inactive | hgDAF12 conf 17 | LXRb DAF12 ctr inactive
O=C(Nc1nc2c(F)cccc2s1)c1ccco1	hcDAF12 agonist 5.6, hgDAF12 agonist 16, DAX1 inh-2 4.8 | DAX1 conf 6.8 | SF1 mutant ctr 6.7 | hgDAF12 conf 17 | LXRb DAF12 ctr inactive
COC(=O)C(N)Cc1ccc(OC)c([N+](=O)[O-])c1 (stereo unspecified)	none
O=C(NCCOc1ccccc1F)c1ccc2c(=O)n3c(nc2c1)CCC3	hgDAF12 agonist 15.5, DAX1 inh-2 8.5 | DAX1 conf 7.8 | SF1 mutant ctr 4.5 | hgDAF12 conf 12.2 | LXRb DAF12 ctr inactive
COc1ccc(-c2cc(=O)c3cc(OC)ccc3o2)cc1	SMARCA2 activ 9.8, hcDAF12 agonist 8.1, hgDAF12 agonist 20, DAX1 inh-2 9.0 | DAX1 conf 9.7 | SF1 mutant ctr inactive | SMARCA2 act conf inactive | VP16 Luc act 7.0 | LXRb hcDAF ctr inactive | hcDAF12 ag 7.2 | hgDAF12 conf 20 | LXRb DAF12 ctr inactive
COc1ccc2cc3c(N)c(C(=O)N4CCCC4)sc3nc2c1	none (no result: DAX1 inh-1)
O=c1c2ccccc2nnn1CSc1nnc(Nc2ccccc2)s1	none
